Compounds without any hit were thinned out: in the full panel of roughly 83,000, 20% have a hit.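 Note: values are percent growth. 100 is the growth of untreated cells, values between 100 and 0 indicate rising inhibition; between -100 and 0 indicates cell death.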 Values without a mark were called inactive. Activity calls are given as the source filed them. Rule for the calls: active = growth percent below 10; inactive = the rest.
How the values were obtained:
Assay in all cases: NCI-60 one-dose screen, 48 h (100 = growth as untreated, 0 = no growth, -100 = all killed)
Settings in all cases: 10 µM unless noted
HCT-15 colon = test system: HCT-15 colon
HT29 colon = test system: HT29 colon
SNB-75 CNS = test system: SNB-75 CNS
SNB-19 CNS = test system: SNB-19 CNS
U251 CNS = test system: U251 CNS
PC-3 prostate = test system: PC-3 prostate
SK-MEL-5 melanoma = test system: SK-MEL-5 melanoma
UACC-62 melanoma = test system: UACC-62 melanoma
LOX IMVI melanoma = test system: LOX IMVI melanoma
SK-MEL-28 melanoma = test system: SK-MEL-28 melanoma

| Compound | growth (HCT-15 colon) | growth (HT29 colon) | growth (SNB-75 CNS) | growth (SNB-19 CNS) | growth (U251 CNS) | growth (PC-3 prostate) | growth (SK-MEL-5 melanoma) | growth (UACC-62 melanoma) | growth (LOX IMVI melanoma) | growth (SK-MEL-28 melanoma) |
| --- | --- | --- | --- | --- | --- | --- | --- | --- | --- | --- |
| Cn1cc(-c2cc3ncnc(Nc4ccc(CC(=O)Nc5nc(C(C)(C)C)cs5)cc4)c3s2)cn1 | 26.6% | 49.9% | 50.9% | 94.5% | 66% | 41.4% | 53% | 40.3% | 26.3% | 68.9% |
| Cn1c(SCC(=O)c2ccco2)nc2ccccc2c1=O | 84.9% | 118% | 86.2% | 102% | 105% | 93.6% | 98.1% | 87% | 95.2% | 108% |
| CNC(=O)c1cc(N2CCc3cc(NC(=O)Nc4ccc(N5CCN(C)CC5)c(C(F)(F)F)c4)ccc32)ccn1 | 29.1% | 21.8% | 75.1% | 81.5% | 52.7% | 59.7% | 85.8% | 104% | -77.5% (active) | 7.33% (active) |
| C#C[C@]1(O)CC[C@H]2[C@@H]3CC=C4c5sc(N(C)c6ccccc6)nc5CC[C@]4(C)[C@H]3CC[C@@]21C | 27.8% | -3.51% (active) | 99.8% | 91.3% | 60.6% | 59.1% | 87.3% | 77% | 67.8% | 76.9% |
| CC(=O)Nc1nc(C)c(-c2csc(Nc3ccccc3)n2)s1 | 16.4% | 28.7% | 38.3% | 35.8% | 40.8% | 31.8% | 9.06% (active) | 21.4% | 21.4% | 38.1% |
| O=C(Nc1ccc(Cl)c(C(F)(F)F)c1)Nc1ccc2oc(=O)ccc2c1 | 16.6% | 65.4% | 58.6% | 28.5% | 31.3% | 10.6% | 41.4% | 27.9% | 1.96% (active) | 66.7% |
| Cc1ccc(S(=O)(=O)c2nc(-c3ccc(F)cc3)oc2S(C)(=O)=O)cc1 | 13.4% | 55.1% | 87.2% | 91.4% | 96.1% | 91.8% | 98.4% | 84.4% | -68.8% (active) | 79.8% |
| Brc1cc(-c2cc(-c3ccc4c(c3)OCCO4)[nH]n2)cs1 | 24.4% | 22.6% | 19.9% | 56.9% | 40% | 61.8% | 23.5% | 54.7% | 42.3% | 58.6% |
| Cc1csc(/N=C(N)/N=C(\N)c2cccnc2)n1 | 42.7% | 59% | 41.7% | 69.4% | 76.5% | 69.2% | 80.3% | 40.2% | 74.7% | 65.3% |
| O=C(Nc1cccc(C(F)(F)F)c1)N1CCN(c2cc(-c3cn(-c4ccccc4)nc3-c3cccc(O)c3)ccn2)CC1 | 22.2% | 24.5% | 71.8% | 57.4% | 48.1% | 28.2% | 40.2% | 40% | 25.5% | 55% |
| NC(=S)n1c(=O)n(-c2cccc(C(F)(F)F)c2)c(=O)c2cc(-c3ccc(F)cc3F)ccc21 | 9.27% (active) | 37.4% | -24.9% (active) | 15.6% | 9.68% (active) | 0.986% (active) | -57.3% (active) | -3.3% (active) | -46.5% (active) | 23% |
| CC1=C(C)C(=O)C(Nc2ccc(C)c(C)c2)=C(Br)C1=O | 92.3% | 107% | 73.2% | 97.4% | 102% | 85% | 89.1% | 96.4% | -54.6% (active) | 111% |
| CC(=O)N(O)CCCCCNC(=O)CCC(=O)N(O)CCCCCNC(=O)CCC(=O)N(O)CCCCCN(CCCCCCCCCC[P+](c1ccccc1)(c1ccccc1)c1ccccc1)CCCCCCCCCC[P+](c1ccccc1)(c1ccccc1)c1ccccc1 | 51.1% | 5.49% (active) | -11% (active) | 17.2% | 6.66% (active) | 19.6% | -45.9% (active) | -10.6% (active) | -15% (active) | 13.4% |
| O=C(/C=C/Nc1ccc(S(=O)(=O)Nc2ncccn2)cc1)c1ccc(N=Cc2c(O)[nH]c3ccccc23)cc1 | 104% | 106% | 102% | 112% | 103% | 101% | 98.1% | 108% | 102% | 118% |
| O=C(Nc1cccc(Cl)c1)Nc1nc2cc([N+](=O)[O-])ccc2o1 | 29.4% | 71.6% | 72.9% | 31.3% | 23.3% | 29.8% | 15.7% | 29.1% | 40.4% | 36.2% |
| Cn1cc(-c2cc3ncnc(Nc4ccc(NC(=O)Nc5cc(C(C)(C)C)on5)cc4)c3s2)cn1 | 27.9% | 16.7% | 6.15% (active) | 56.4% | 37.9% | 28.5% | 20.8% | 22.2% | 6.08% (active) | 15% |
| NS(=O)(=O)c1ccc(Nc2nc(N/N=C/C=C/c3ccccc3)nc(Nc3ccccc3)n2)cc1 | 45% | 34.6% | 43% | 48.4% | 51.1% | 47.5% | 40.3% | 66.4% | 27.3% | 60.3% |
| O=C1c2ccccc2C23C(=C(c4cncnc4)c4ccccc42)CCCN13 (stereo not given) | 104% | 101% | 85.3% | 93.4% | 102% | 88.8% | 98.7% | 88.2% | 76.1% | 101% |
| C=C(C)[C@@H]1CC[C@]2(COP(=O)(OCC)OCC)CC[C@]3(C)[C@H](CC[C@@H]4[C@@]5(C)CC[C@H](OP(=O)(OCC)OCC)C(C)(C)[C@@H]5CC[C@]43C)[C@@H]12 | 6.86% (active) | 35.2% | 75.3% | 50.7% | 42.2% | 22.7% | 11.5% | 43.1% | 25.4% | 77.5% |
| CC1CCN(CC(=O)Nn2c(COc3ccccc3)nc3ccccc3c2=O)CC1 | 56% | 73.1% | 72.6% | 86.4% | 81.4% | 94.3% | 82.9% | 69.3% | 85.3% | 92.8% |
| CCCC[n+]1ccc(SCC(=O)n2ccc3ccccc32)c2ccccc21 | 103% | 96.9% | 92.7% | 97.4% | 89.3% | 90.9% | 85.8% | 77.7% | 101% | 109% |
| CN1CCN(Cc2ccc(NC(=O)c3cncc(C#Cc4cnc5ccc(OCC(F)F)nn45)c3)cc2C(F)(F)F)CC1 | -57.4% (active) | -66% (active) | -95.1% (active) | -31.7% (active) | -72.7% (active) | -19.4% (active) | -95.7% (active) | -46.8% (active) | -91.2% (active) | -82.4% (active) |
| O=C(/C=C/c1ccccc1Cl)Nc1ncc(Cc2cc(Cl)ccc2Cl)s1 | 21.7% | -18% (active) | 1.14% (active) | 21% | 16.6% | 39.8% | 25.7% | 23.2% | 35% | 55.4% |
| CC(=O)C1=C(C)NC(NNc2ccccc2)=NC1c1ccc([N+](=O)[O-])cc1 (stereo not given) | 67.9% | 96.5% | 102% | 87.8% | 93.1% | 79.3% | 98.7% | 52.8% | 77.1% | 102% |
| COC(=O)CNC(=O)c1cccc(-c2cc(=O)c3c(OC)c(OC)c(OC)cc3o2)c1 | 96% | 110% | 99.5% | 92.6% | 106% | 95.6% | 98.6% | 90.2% | 97.5% | 106% |
